Measurements from PubChem BioAssay (EPA / NIEHS).
Where a structure was tested more than once in an assay, its records may differ in their call. Activity calls are given as the source filed them. Rule for the calls: active = hit-call score of the fitted dose curve at least 0.9, where 1 is the maximum; inactive = score below 0.9.

What was measured:
[1] = read-out: urokinase plasminogen activator (uPA), PLAU (gene 5328); assay: BSK_KF3CT_uPA: BioMAP Diversity Plus: KF3CT Assay for urokinase plasminogen activator (uPA) Biomarker Activity (AID 2283075); conditions: primary human keratinocytes with fibroblasts; actives raise or lower the signal
Outline: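 Skin co-culture (keratinocytes + foreskin fibroblasts), human primary; 24 h post-dose; uPA by ELISA; gain/loss fit vs DMSO baseline.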

CD40, CD40 (gene 958) [2] = assay: BSK_LPS_CD40: BioMAP Diversity Plus: LPS Assay for CD40 Biomarker Activity (AID 2283076); conditions: primary human HUVEC with PBMC; actives raise or lower the signal
Outline: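 CD40 signal, measured by ELISA, is fitted in both directions relative to DMSO vehicle. The system is an LPS-driven human vascular primary co-culture of endothelial cells and PBMC, sampled 24 h after compound addition.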

[3] = read-out: E-selectin (Homo sapiens) (UniProt P16581); assay: BSK_LPS_Eselectin: BioMAP Diversity Plus: LPS Assay for Eselectin Biomarker Activity (AID 2283077); conditions: primary human HUVEC with PBMC; actives raise or lower the signal
Outline: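 Signal of E-selectin, detected by ELISA, served as the endpoint; cells were umbilical vein endothelium with PBMC, read 24 h after treatment. DMSO defined baseline, and both increases and decreases were fitted.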

[4] = read-out: Interleukin-8 (IL8), CXCL8 (gene 3576); assay: BSK_LPS_IL8: BioMAP Diversity Plus: LPS Assay for Interleukin-8 (IL8) Biomarker Activity (AID 2283078); conditions: primary human HUVEC with PBMC; actives raise or lower the signal
Outline: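 Endothelial cells and PBMC from human donors are co-cultured, treated with chemicals and LPS, then assayed for IL-8 by ELISA after 24 h. Parallel SRB staining (0.1% SRB after 10% TCA fixation, 560 nm) flags cytotoxicity.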

[5] = BSK_LPS_SRB: Viability Assessment in the BioMAP Diversity Plus: LPS Assay (AID 2283079); conditions: primary human HUVEC with PBMC;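 note: total protein by sulforhodamine B absorbance as a cytotoxicity measure; measured one day after compound addition; fitted in both directions against DMSO so loss or gain of signal counts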
Outline: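 Overt cytotoxicity was gauged by sulforhodamine B total-protein staining in a primary human vascular endothelial and mononuclear cell co-culture 24 h post-dosing. Activity was fitted in both directions relative to DMSO.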

[6] = read-out: Interleukin-1 alpha (IL1a), IL1A (gene 3552); assay: BSK_LPS_IL1a: BioMAP Diversity Plus: LPS Assay for Interleukin-1 alpha (IL1a) Biomarker Activity (AID 2283080); conditions: primary human HUVEC with PBMC; actives raise or lower the signal
Outline: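 Measured: IL-1 alpha via ELISA at 24 h in LPS-activated human umbilical vein endothelium–PBMC co-culture. Baseline: DMSO, bidirectional fitting.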

[7] = read-out: Monocyte Chemoattractant Protein-1 (MCP1), CCL2 (gene 6347); assay: BSK_LPS_MCP1: BioMAP Diversity Plus: LPS Assay for Monocyte Chemoattractant Protein-1 (MCP1) Biomarker Activity (AID 2283081); conditions: primary human HUVEC with PBMC; actives raise or lower the signal;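 for AC50: secreted MCP-1 protein quantified by ELISA in culture supernatant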
Outline: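 LPS-stimulated HUVEC/PBMC co-culture; chemical, 24 h; MCP-1 by ELISA; bidirectional fit vs DMSO; cytotoxicity via SRB (0.1% stain, 10% TCA fix, 560 nm) in parallel wells.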

[8] = BSK_LPS_PGE2: BioMAP Diversity Plus: LPS Assay for Prostaglandin E2 (PGE2) Biomarker Activity (AID 2283082); conditions: primary human HUVEC with PBMC; actives raise or lower the signal;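 for AC50: secreted prostaglandin E2 measured by ELISA in LPS-stimulated co-culture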
Outline: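 Compounds were added to the LPS co-culture of endothelium and PBMC, and PGE2 was measured by ELISA after 24 h. Responses in either direction were fitted with DMSO as baseline.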

[9] = read-out: Tissue Factor, F3 (gene 2152); assay: BSK_LPS_TissueFactor: BioMAP Diversity Plus: LPS Assay for Tissue Factor Biomarker Activity (AID 2283084); conditions: primary human HUVEC with PBMC; actives raise or lower the signal
Outline: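 In this co-culture system of umbilical vein endothelium with PBMC, stimulated with LPS, cell-surface CD142 is detected by ELISA at 24 h. Endpoint values derive from bidirectional fitting, DMSO serving as baseline.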

[10] = read-out: Tumor necrosis factor (Homo sapiens) (UniProt P01375); assay: BSK_LPS_TNFa: BioMAP Diversity Plus: LPS Assay for Tumour Necrosis Factor alpha (TNFa) Biomarker Activity (AID 2283085); conditions: primary human HUVEC with PBMC; actives raise or lower the signal;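 for AC50: TNFa protein level quantified by ELISA in the co-culture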
Outline: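 Cells (umbilical vein endothelium plus peripheral blood mononuclear cells) were dosed with chemical, incubated 24 h, then TNFa was quantified by ELISA; values derive from bidirectional fitting with DMSO as baseline.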

CD38, CD38 (gene 952) = assay: BSK_SAg_CD38: BioMAP Diversity Plus: SAg Assay for CD38 Biomarker Activity (AID 2283087); conditions: primary human HUVEC with PBMC; actives raise or lower the signal
Outline: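 CD38 quantified by ELISA (fluorescence) in a superantigen-activated endothelial cell–PBMC co-culture at 24 h post-dose. Activity fitted in both directions relative to DMSO; parallel SRB and Alamar Blue cytotoxicity read-outs.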

CD40, CD40 (gene 958) [11] = assay: BSK_SAg_CD40: BioMAP Diversity Plus: SAg Assay for CD40 Biomarker Activity (AID 2283088); conditions: primary human HUVEC with PBMC; actives raise or lower the signal
Outline: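 Fluorescence ELISA read-out of CD40 from umbilical vein endothelium plus peripheral blood mononuclear cells, sampled 24 h after dosing. Values come from bidirectional curve fitting with DMSO as baseline.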

CD69, CD69 (gene 969) = assay: BSK_SAg_CD69: BioMAP Diversity Plus: SAg Assay for CD69 Biomarker Activity (AID 2283089); conditions: primary human HUVEC with PBMC; actives raise or lower the signal;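 for AC50: cell surface CD69 protein quantified by ELISA with fluorescence detection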
Outline: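 Values derive from bidirectional fitting relative to DMSO vehicle. Cells: umbilical vein endothelium plus peripheral blood mononuclear cells, treated 24 h before fluorescent ELISA for CD69.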

[12] = read-out: Monocyte Chemoattractant Protein-1 (MCP1), CCL2 (gene 6347); assay: BSK_SAg_MCP1: BioMAP Diversity Plus: SAg Assay for Monocyte Chemoattractant Protein-1 (MCP1) Biomarker Activity (AID 2283090); conditions: primary human HUVEC with PBMC; actives raise or lower the signal
Outline: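 Values derive from bidirectional fitting of ELISA-measured MCP1 against DMSO controls. Readings were taken 24 h after dosing human vascular endothelial cells co-cultured with peripheral blood mononuclear cells under superantigen stimulation.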

[13] = read-out: E-selectin (Homo sapiens) (UniProt P16581); assay: BSK_SAg_Eselectin: BioMAP Diversity Plus: SAg Assay for Eselectin Biomarker Activity (AID 2283091); conditions: primary human HUVEC with PBMC; actives raise or lower the signal
Outline: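 Primary human endothelial cells and peripheral blood mononuclear cells were co-cultured and exposed to chemical for 24 hours. E-selectin levels were then quantified by ELISA, with bidirectional curve fitting normalised to DMSO controls.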

[14] = read-out: Monokine induced gamma interferon (MIG), CXCL9 (gene 4283); assay: BSK_SAg_MIG: BioMAP Diversity Plus: SAg Assay for Monokine induced gamma interferon (MIG) Biomarker Activity (AID 2283092); conditions: primary human HUVEC with PBMC; actives raise or lower the signal
Outline: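 Values reflect bidirectional fitting of ELISA-measured MIG against DMSO vehicle, taken 24 h after dosing of a co-culture of human umbilical vein endothelial cells and peripheral blood mononuclear cells.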

[15] = BSK_SAg_PBMCCytotoxicity: PBMC Cytotoxicity Assessment in the BioMAP Diversity Plus: SAg Assay (AID 2283093); conditions: primary human HUVEC with PBMC;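 note: fitted both ways against DMSO so a hit may be loss or gain of signal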
Outline: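 PBMC viability by Alamar Blue reduction, fluorescence read at 546/580 nm after 6 h dye exposure. Cells were dosed 1 h before SEB plus TSST-1 activation (20 ng/mL final each), then held 90 h; endothelial/PBMC human co-culture.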

[16] = read-out: Interleukin-8 (IL8), CXCL8 (gene 3576); assay: BSK_SAg_IL8: BioMAP Diversity Plus: SAg Assay for Interleukin-8 (IL8) Biomarker Activity (AID 2283094); conditions: primary human HUVEC with PBMC; actives raise or lower the signal
Outline: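 Chemicals were dosed onto a human endothelial–PBMC co-culture, and IL-8 was quantified by ELISA after 24 h. Both increases and decreases were fitted relative to DMSO.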

[17] = read-out: Vascular cell adhesion molecule 1 (VCAM1), VCAM1 (gene 7412); assay: BSK_LPS_VCAM1: BioMAP Diversity Plus: LPS Assay for Vascular cell adhesion molecule 1 (VCAM1) Biomarker Activity (AID 2283086); conditions: primary human HUVEC with PBMC; actives raise or lower the signal
Outline: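 Cells are dosed in an LPS-stimulated endothelial/mononuclear co-culture and, after 24 h, VCAM-1 is quantified by ELISA. Activity in either direction is fitted relative to the DMSO negative control.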

[18] = read-out: Macrophage colony-stimulating factor (MCSF), CSF1 (gene 1435); assay: BSK_LPS_MCSF: BioMAP Diversity Plus: LPS Assay for Macrophage colony-stimulating factor (MCSF) Biomarker Activity (AID 2283083); conditions: primary human HUVEC with PBMC; actives raise or lower the signal
Outline: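 Compound is added to a human vascular primary co-culture of umbilical vein endothelium and blood mononuclear cells. After 24 h, M-CSF is quantified by ELISA. Signal changes are fitted in both directions against DMSO.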

Measured: AC50

E-selectin (Homo sapiens), sequence (P16581 whole entry, looked up): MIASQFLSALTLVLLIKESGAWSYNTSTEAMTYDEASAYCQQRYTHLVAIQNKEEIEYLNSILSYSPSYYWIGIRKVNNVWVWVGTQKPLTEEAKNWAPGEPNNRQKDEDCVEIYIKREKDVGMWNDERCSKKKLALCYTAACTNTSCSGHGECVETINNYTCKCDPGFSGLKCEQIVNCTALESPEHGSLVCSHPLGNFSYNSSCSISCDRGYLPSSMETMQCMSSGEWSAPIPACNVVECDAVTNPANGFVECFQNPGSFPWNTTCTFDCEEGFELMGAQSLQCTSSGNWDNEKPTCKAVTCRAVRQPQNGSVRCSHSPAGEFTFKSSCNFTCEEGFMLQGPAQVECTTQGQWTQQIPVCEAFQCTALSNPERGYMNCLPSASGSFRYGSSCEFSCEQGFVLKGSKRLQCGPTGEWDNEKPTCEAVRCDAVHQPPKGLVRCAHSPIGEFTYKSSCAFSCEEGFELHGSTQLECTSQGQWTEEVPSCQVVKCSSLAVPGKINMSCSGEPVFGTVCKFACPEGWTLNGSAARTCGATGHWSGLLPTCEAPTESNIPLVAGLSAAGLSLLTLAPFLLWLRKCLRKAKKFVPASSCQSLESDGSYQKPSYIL
Tumor necrosis factor (Homo sapiens), sequence (P01375 whole entry, looked up): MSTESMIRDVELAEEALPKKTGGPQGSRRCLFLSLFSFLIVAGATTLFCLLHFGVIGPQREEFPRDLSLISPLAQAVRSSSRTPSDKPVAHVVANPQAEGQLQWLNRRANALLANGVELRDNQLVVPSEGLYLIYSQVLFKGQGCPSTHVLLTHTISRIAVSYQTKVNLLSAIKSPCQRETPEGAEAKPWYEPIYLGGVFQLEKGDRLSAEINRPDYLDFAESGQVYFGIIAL

Cc1cc(Cl)ccc1N
not listed: [17] | [18]
inactive: all other assays above

O=C(Cc1ccccc1)OCCc1ccccc1
active: [6] 3.97 µM
inactive: [1] | CD40, CD40 (gene 958) [2] | [3] | [4] | [6] | [7] | [8] | [9] | [10] | [17] | CD38, CD38 (gene 952) | CD40, CD40 (gene 958) [11] | CD69, CD69 (gene 969) | [12] | [13] | [14] | [16]

Oc1cccc(-c2ccccc2)c1
active: CD40, CD40 (gene 958) [2] 20 µM | [3] 32.5 µM | [5] 29.8 µM | [7] 4.9 µM | [8] 8.25 µM | [9] 33.3 µM | [17] 20 µM | CD40, CD40 (gene 958) [11] 30.8 µM | [12] 20 µM | [13] 33.6 µM
inactive: [1] | [4] | [6] | [10] | CD38, CD38 (gene 952) | CD69, CD69 (gene 969) | [14] | [16]

N#CCCC(Br)(C#N)CBr (centres undefined)
inactive: [8]
active: [1] 23.9 µM | CD40, CD40 (gene 958) [2] 8.78 µM | [3] 20 µM | [4] 26.7 µM | [6] 11.7 µM | [7] 11 µM | [18] 10.6 µM | [9] 21.4 µM | [10] 13 µM | CD38, CD38 (gene 952) 10.2 µM | CD40, CD40 (gene 958) [11] 11.2 µM | CD69, CD69 (gene 969) 17 µM | [12] 20 µM | [13] 20 µM | [14] 30 µM | [16] 20 µM

Clc1cccc(Cl)c1
not listed: [17] | [18]
inactive: all other assays above

CCOP(=S)(OCC)SCS(=O)(=O)C(C)(C)C
not listed: [5] | [15] | [17]
inactive: all other assays above

CC(C)O.CC(C)O.OCCN(CCO)CCO.OCCN(CCO)CCO.[Ti]
active: [9] 1.38 µM
not listed: [3] | [5] | [15] | [17]
inactive: all other assays above

COc1ccccc1N
not listed: [3] | [5] | [15] | [17] | [18]
inactive: all other assays above

O=c1oc2ccccc2c(O)c1C(CC(O)c1ccc(-c2ccc(Br)cc2)cc1)c1ccccc1 (centres undefined)
active: [1] 5.28 µM | CD40, CD40 (gene 958) [2] 13 µM | [4] 0.0502 µM | [7] 19.1 µM | [18] 12.8 µM | [9] 19.1 µM | [17] 14.1 µM | CD38, CD38 (gene 952) 23 µM | CD40, CD40 (gene 958) [11] 14.1 µM | CD69, CD69 (gene 969) 19.1 µM | [12] 22.6 µM | [13] 28.6 µM | [14] 33.3 µM
inactive: [6] | [8] | [10] | [16]

C=CC(Cl)CCl (centres undefined)
active: [1] 0.0169 µM | CD40, CD40 (gene 958) [11] 0.478 µM
not listed: [3] | [15] | [17] | [18]
inactive: all other assays above

O=C(O)COc1cc(Cl)c(Cl)cc1Cl
not listed: [3] | [15] | [17] | [18]
inactive: all other assays above

O=[N+]([O-])c1cccc2ccccc12
not listed: [3] | [5] | [17] | [18]
inactive: all other assays above

CCC(C)(C#N)N=NC(C)(C#N)CC (centres undefined)
not listed: [3] | [5] | [15] | [17] | [18]
inactive: all other assays above

Cc1ccc2nc3sc(=O)sc3nc2c1
active: CD40, CD40 (gene 958) [2] 4.27 µM | [6] 7.83 µM | [7] 6.93 µM | [8] 1.2 µM | [17] 7.61 µM | CD38, CD38 (gene 952) 6.68 µM | CD40, CD40 (gene 958) [11] 6.41 µM | [13] 8.11 µM
inactive: [1] | [4] | [9] | [10] | CD69, CD69 (gene 969) | [12] | [14] | [16]

CCOP(=O)(OCC)OC(=CCl)c1ccc(Cl)cc1Cl
active: [1] 33.2 µM | CD40, CD40 (gene 958) [2] 20 µM | [9] 11.9 µM | CD40, CD40 (gene 958) [11] 20 µM | CD69, CD69 (gene 969) 20 µM | [13] 28.6 µM
not listed: [3] | [15] | [17] | [18]
inactive: all other assays above
